PP5 primary: PP5 (human) phosphatase inhibition | P53041 | purified PP5c, OMFP substrate fluorescence | inhibition, % at 6.7 µM | 320,000 compounds, 0.18% hits | AID 1987;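 active = inhibition above the campaign's mean inhibition across all tested compounds plus 3 SD, cut at about 9.5% in these data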;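 note: 0% = DMSO only and 100% = 100 µM cantharidin control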
Target sequence (P53041 whole entry, looked up): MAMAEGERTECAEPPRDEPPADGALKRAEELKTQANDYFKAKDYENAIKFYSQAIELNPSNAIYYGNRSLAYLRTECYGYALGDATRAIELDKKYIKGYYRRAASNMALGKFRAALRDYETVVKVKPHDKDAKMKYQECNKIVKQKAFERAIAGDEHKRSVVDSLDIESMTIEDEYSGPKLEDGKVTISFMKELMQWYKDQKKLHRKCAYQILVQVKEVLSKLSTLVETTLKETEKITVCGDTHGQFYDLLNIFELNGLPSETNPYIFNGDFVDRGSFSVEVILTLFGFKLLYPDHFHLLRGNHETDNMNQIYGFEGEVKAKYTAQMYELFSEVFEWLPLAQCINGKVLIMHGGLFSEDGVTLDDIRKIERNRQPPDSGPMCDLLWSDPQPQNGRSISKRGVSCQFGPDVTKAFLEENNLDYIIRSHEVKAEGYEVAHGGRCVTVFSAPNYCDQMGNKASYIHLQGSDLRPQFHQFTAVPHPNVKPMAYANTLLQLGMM
Calb FLC: affects C. albicans growth with fluconazole; C. albicans CaCi-2 (fluconazole-resistant clinical isolate) + fluconazole, Alamar Blue growth, 48 h; growth inhibition, % (test concentration not listed); 300,000 compounds, 0.57% hits;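 active = growth inhibition above about 58% in most replicates, limit read from the data, passing the limit was not always enough; inconclusive = exactly half the replicates above a set limit; inactive = most replicates below a set limit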;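 note: all wells also contain fluconazole at 8 µg/ml as a sub-toxic cotreatment; 0% = median of DMSO wells and 100% = median of geldanamycin control wells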
PP1 counter: PP1-alpha (human) inhibition in PP5 counter-screen | purified PP1alpha, OMFP fluorescence | 320,000 compounds, 0.9% hits | inhibition, % at 6.7 µM | P62136;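 active = inhibition above the mean inhibition of all tested compounds plus 3 SD, computed separately for each screening campaign, cut at about 15% in these data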
CSC inhib: cancer stem cell inhibition; cancer stem cell-like cells viability, luminescence; inhibition, % at 7.5 µM; 300,000 compounds, 1.1% hits; AID 2717; in the data active = inhibition above about 75%; inconclusive = no clear call, values can overlap the other calls; tested in HMLE shEcad cells
ALR H2O2 inh: inhibitors of human sulfhydryl oxidase ALR; P55789; purified ALR, DTT oxidation, H2O2 HRP-luminol luminescence; inhibition, % (no concentration beside the values); 290,000 compounds, 3.8% hits; AID 485317;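 active = mean replicate inhibition above about 79%, with every replicate also reaching it, limit read from the data; inconclusive = only one of the two criteria met; inactive = mean below limit and not every replicate reaching it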
Starred values were filed as active, the others as inactive; u = inconclusive; x = not tested or not shown. A selection: hits, their analogues and other compounds. The true share with any hit is near 5.4%.

SMILES	PP5 primary	Calb FLC	PP1 counter	CSC inhib	ALR H2O2 inh
CCOc1ccc(-c2nc(CS(=O)(=O)CC(=O)NCc3ccc(F)cc3)c(C)o2)cc1	6	-4	-2	1	25
NNC(=O)c1sc(-c2ccc(Cl)cc2)cc1N	2	1	5	13	98*
COc1cc(/C=C(\C#N)c2nnc(N3CCOCC3)n2-c2ccccc2)ccc1O	2	5	-3	-7	99*
Cc1ccc2nc(CCc3ccc(N)cc3)[nH]c2c1	3	-2	2	8	99*
CCCOC(=O)C1=C(C)N(C)C(=O)NC1c1cc2c(cc1[N+](=O)[O-])OCO2 (stereo not drawn)	2	-1	0	1	12
CC1=NN(C(N)=S)C(=O)C1N=Nc1ccc(C)cc1C (stereo not drawn)	3	24	7	-14	94*
Cc1ccc(C(=O)NCC(=O)Nc2ccc(C)c(S(=O)(=O)Nc3ccc(Cl)cc3)c2)s1	0	-19	-1	x	-5
Clc1ccc(-n2nnc(-c3cccnc3Cl)n2)cc1Cl	4	3	0	-13	3
COCCCN1C(=O)C(=O)/C(=C(/O)c2ccc(OC)cc2)C12C(=O)N(C)c1ccccc12 (stereo not drawn)	-2	0	-7	-1	-7
CCOc1cc(/C=N/NC(=O)C2CCCC2)ccc1O	-1	-3	1	-6	99*
Cc1nc2nc(-c3ccccc3)cc(=O)n2[nH]1	1	3	1	0	0
Cc1cccc(C)c1OCCSc1nc2ccccc2n1CC(=O)O	4	1	-1	-6	-8
O=C(CCN1CCc2ccccc2CC1)c1ccc2c(c1)OCCO2	1	-8	0	38	27
COc1ccc(C(=O)Oc2c(CN3CCOCC3)cc(Cl)c3cccnc23)cc1OC	3	1	-1	1	-2
CN(C(=O)COC(=O)c1ccccc1Nc1ccccc1)C1CCS(=O)(=O)C1 (stereo not drawn)	4	34	4	-10	99*
COc1ccc(/C=N/N2CCOCC2)cc1O	2	-3	0	-5	98*
O=C(/C=C/c1ccccc1)c1cc(Br)ccc(=O)c1O	2	-4	17*	93*	48
CCn1c(=NC(=O)c2ccc(S(=O)(=O)N3CCOCC3)cc2)sc2cccc(OC)c21	-2	9	0	33	2
O=C(Nc1ccc(N2CCCCC2)cc1)C1CCCN1S(=O)(=O)c1ccc(F)cc1 (stereo not drawn)	3	x	-4	-8	80*
CC(=O)N(C)c1ccc(N=Nc2c(C)[nH]n(C(N)=S)c2=O)cc1	-1	0	-2	2	x
CCOC(=O)c1c(C)c(C(=O)NCc2ccc3c(c2)OCO3)c(C)n1CC	2	-1	1	0	-18
CC1(C)CC[C@]2(C(=O)O)CC[C@]3(C)C(=CCC4[C@@]5(C)CC[C@H](O)C(C)(C)C5CC[C@]43C)C2C1 (stereo partly drawn)	5	2	0	8	-5
CCC(/C=N/NC(=O)C(N)=O)CC	3	-18	6	-9	98*
Cn1nnnc1SCCNC(=O)C1CCC(=O)N(Cc2ccccc2F)C1 (stereo not drawn)	0	-1	-1	-2	-11
Cc1ccc(C(=O)N2CCC3(CC2)Oc2ccc(Cl)cc2C(=O)C32CC(c3cccnc3)=NO2)s1 (stereo not drawn)	3	41	2	4	x
SMILES	PP5 primary	Calb FLC	PP1 counter	CSC inhib	ALR H2O2 inh
CC1(OC(=O)c2cccs2)C(=O)C=C2C=C(c3ccsc3)OC=C2C1=O (stereo not drawn)	-1	7	11	-13	-16
CC(C)(/C=N/O)N(O)C=C1C=CC(=O)C=C1	0	-3	-3	0	99*
COC(C(=O)N/N=C(\C)CC(=O)Nc1ccc(N(C)C)cc1)c1ccccc1 (stereo not drawn)	1	-9	-4	-2	99*
CCOc1cc(C=NNC(=O)c2cccc(S(=O)(=O)N3CCCC3)c2)ccc1O	x	x	x	-14	95*
CCc1ccc(C(=O)NNc2ccc(Cl)cc2)cc1	-2	0	-3	99*	-12
CCCNCC1C(Oc2ccc(Cl)cc2Cl)C(=O)N1c1cccc(C)c1C (stereo not drawn)	4	-11	6	81*	-20
CN1CCN(S(=O)(=O)c2ccc(N)cc2)CC1	-2	-3	-5	-14	96*
Cc1cc2nc(Sc3c([N+](=O)[O-])nc(C)n3Cc3ccccc3)[nH]c2cc1C	-1	-13	-3	-4	97*
Cc1[nH]nc2c1C(c1cn[nH]c1-c1ccc(F)cc1)C(C#N)=C(N)O2 (stereo not drawn)	2	6	2	-6	92*
CCN(CC)c1ccc(/C=N/Nc2nc(C)cc(C)n2)cc1	-1	-2	-3	3	98*
COc1cc(/C=N/NC(=O)CNC(=O)c2cccs2)ccc1O	3	4	1	-12	x
O=C(c1cccnc1Nc1ccccc1F)N1CCOCC1	-1	-36	-3	-12	-3
N#Cc1cccc(NCC(=O)Nc2cccc(S(=O)(=O)N3CCCCC3)c2)c1	3	x	-1	-16	-3
CCn1c(SCC(=O)N/N=C/c2cc(OC)c(OC)c(OC)c2)nc2ccccc21	1	-13	-5	-10	4
O=C(Nc1cccc(-c2csc(Nc3ccccc3)n2)c1)c1cc([N+](=O)[O-])cc(C(F)(F)F)c1	4	2	-1	58	-5
COc1ccc(-c2ccc(C#N)c(SCC(=O)OCc3ccccc3)n2)cc1OC	4	1	-3	0	-5
CCN(CC)c1ccc(/C=N/NC(=O)CNC(=O)c2ccc3c(c2)OCCO3)cc1	2	1	5	-2	87*
C/C(CC(C)(C)C1CCCCC1)=N\NC(N)=S	1	104*	-1	x	1
CC(C)=NOc1nc(N(C)C)nc(N(C)C)n1	-1	32	-4	-3	-5
CCCC(O)(c1ccc(Cl)cc1)C(CN1CCOCC1)c1ccc(Cl)cc1 (stereo not drawn)	1	8	4	94*	-1
CN(C)C(=O)c1cn(-c2ccccc2)nc1-c1cccs1	-2	106*	0	-7	-5
COc1ccccc1C1C2CCCCC2(O)CCN1CC(=O)Nc1ccccc1 (stereo not drawn)	-1	24	0	16	-4
CCc1cc2c(-c3ccccc3)cc(=O)oc2cc1OC(C)C(=O)O (stereo not drawn)	0	7	-1	-20	5
Oc1cc(Nc2cccnc2)cc2cccnc12	x	x	x	x	90*
CC(=O)Nc1ccc(O)cc1	3	x	-2	-1	99*

Source: PubChem BioAssay
